From PubChem
PI5P4Ka inh = PI5P4K alpha (human) kinase inhibition; max response, %; PI5P4Kalpha enzyme, ADP-Glo luminescence, 60 min; active compounds read low; AID 652105; P48426; 1.2% of 330,000 active; active = max response of -50% or lower; inconclusive = between -30% and -50%; inactive = -30% or higher; also: value at the top dose of about 77 µM; % is scaled to controls: 0 for no effect and ±100 for the full control effect
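ADP-Glo luminescence end-point read after a 60 min room-temperature kinase reaction of PI5P4Kalpha plus substrate, initiated with ATP at 5 microM final. Buffer: 0.038 M HEPES pH 7.4, EGTA, 0.1% CHAPS, 5% DMSO.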
HP1b chromo inh = HP1-beta chromodomain-methylated histone interaction inhibition; 0.56% of 390,000 active; P83916; AlphaScreen HP1-beta / biotin-H3K9me3 peptide binding; Potency, µM (top dose mostly 114 µM), for inactives: top-dose activity change, negative = inhibition, hits mostly inhibitors; AID 540317; also: potency is read from the fitted curve at half-maximal effect; nearly all actives have a fitted effect of over 70% in size
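HP1-beta protein (50 nM final) preincubated 30 min at room temperature with biotinylated H3(1-18)K9me3 peptide (50 nM) in PBS pH 7.4, 0.01% Tween-20, then compound added for 30 min. AlphaScreen streptavidin donor/nickel chelate acceptor beads (10 ug/mL final), 30 min dark, luminescence read.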
JMJD2A Tudor = inhibitors of human JMJD2A Tudor domain; O75164; AlphaScreen JMJD2A-Tudor / H3K4me3 peptide binding; Potency, µM (series often up to 114 µM), without a hit: at the highest dose activity change, negative = inhibition, usual class: inhibitors; 4.4% of 390,000 active; AID 504339; also: potency is read from the fitted curve at half-maximal effect; % is scaled to controls: 0 for no effect and ±100 for the full control effect; nearly all actives have a fitted effect of over 50% in size
G9a block = inhibitors of human histone lysine methyltransferase G9a. Q96KQ7. G9a H3K9 monomethylation, AlphaScreen, 2 h. Potency, µM (top dose mostly 102 µM), inactives show top-dose activity, negative = inhibition, actives largely listed as inhibitors. 8.8% of 350,000 active. AID 504332; also: potency is read from the fitted curve at half-maximal effect; % is scaled to controls: 0 for no effect and ±100 for the full control effect; nearly all actives have a fitted effect of over 75% in size
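G9a (20 nM) preincubated 15 min RT with compounds, then 500 nM biotinylated H3K9 peptide and 20 uM SAM added; 2 h RT reaction. Monomethyl-H3K9 product detected by AlphaScreen with anti-H3K9me1 antibody, streptavidin donor and anti-rabbit IgG acceptor beads.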
PLK1 PBD inh = blocks phosphopeptide binding to human PLK1 polo-box domain | P53350 | AID 720504 | 2.8% of 360,000 active | Potency, µM, inactives show max response, negative = inhibition, actives largely listed as inhibitors | Plk1 PBD binding of FITC phosphopeptide, fluorescence polarization; also: potency is read from the fitted curve at half-maximal effect; series mostly up to about 57 µM; % is scaled to controls: 0 for no effect and ±100 for the full control effect; nearly all actives have a fitted effect of over 65% in size
BAZ2B inh = blocks human BAZ2B; Q9UIF8; AlphaScreen BAZ2B-H3K14Ac peptide displacement; Potency, µM (top dose mostly 114 µM), without a hit: top-dose activity change, negative = inhibition, most hits filed as inhibitors; 4.4% of 360,000 active; also: potency is read from the fitted curve at half-maximal effect; % is scaled to controls: 0 for no effect and ±100 for the full control effect; nearly all actives have a fitted effect of over 60% in size
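Compounds, titrated to a top concentration of 110 uM, were incubated 30 min at room temperature with preformed BAZ2B/acetyl-K14 H3 peptide complex (50 nM each). Proximity signal was measured by AlphaScreen after 20 min with beads.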
Starred values were filed as active, the others as inactive; ! = a repeat was not active; [ ] = another dose, or the depositor's remark. An excerpt weighted towards active compounds, which were near 12% of everything screened. Unless noted, calls follow the shape of the dose curve; as a rule, active = well fitted curve in the direction sought with a large enough effect; inconclusive = small, poorly fitted or top-dose-only effect, or another doubt; inactive = no such curve, though single readings can be large; an effect the other way counts as inactive or inconclusive.

COc1ccc(N2CCN(C(=O)c3ccccc3N(C)S(=O)(=O)c3ccccc3)CC2)cc1 was read as PI5P4Ka inh 0, HP1b chromo inh -13%, JMJD2A Tudor -35%, G9a block 45µM*, PLK1 PBD inh 4% and BAZ2B inh inconclusive.
For Cc1nc2nc(C)c(NS(=O)(=O)c3ccc(F)cc3)c(=O)n2[nH]1 the results were HP1b chromo inh 34%, JMJD2A Tudor 3%, G9a block -1%[59 µM] and BAZ2B inh -11%.
`CCOC(=O)c1[nH]c2ccc(Br)cc2c1NC(=O)CCN1CCCC(C)(C)C1` gave PI5P4Ka inh 8, HP1b chromo inh 10%, JMJD2A Tudor -4%, G9a block 8.9µM*, PLK1 PBD inh -10% and BAZ2B inh -3%.
Screening CC(=O)N1N=C(c2ccc(C)o2)CC1c1ccc(Br)cc1 (configuration not stated) returned HP1b chromo inh -1%, JMJD2A Tudor -26%, PLK1 PBD inh -11% and BAZ2B inh inconclusive.
Screening COCCNC(=O)c1cc2sccc2n1C returned PI5P4Ka inh -1, HP1b chromo inh 24%, JMJD2A Tudor -9%, G9a block 2%, PLK1 PBD inh -18% and BAZ2B inh -17%.
COc1ccc(NS(=O)(=O)c2ccc(Oc3ncccn3)cc2)cc1 was read as PI5P4Ka inh 1, HP1b chromo inh 6%, JMJD2A Tudor -14%, G9a block 9%, PLK1 PBD inh -1% and BAZ2B inh 7%.
Cc1ccc(NNC(=O)CCc2ccccc2)c(C)c1 was read as PI5P4Ka inh 0, HP1b chromo inh 29%, JMJD2A Tudor 2%, G9a block 32µM*, PLK1 PBD inh 5% and BAZ2B inh -5%.
`COc1cccc(-c2sc3ccccc3c2-c2ccc(OCCN3CCCC3)cc2)c1` gave PI5P4Ka inh 24, HP1b chromo inh inconclusive, JMJD2A Tudor 45µM* and PLK1 PBD inh -8%.
Screening Cc1cccc(OCCSc2nc(N)cc(N)n2)c1 returned PI5P4Ka inh -18, HP1b chromo inh -10%, JMJD2A Tudor -12%[11.4 µM], PLK1 PBD inh 3.8µM* and BAZ2B inh inconclusive.
For O=C(c1ccc(Cn2c(=S)[nH]c3ccc(N4CCOCC4)cc3c2=O)cc1)N1CCN(c2ccc(F)cc2)CC1 the results were PI5P4Ka inh -13, HP1b chromo inh 12%, JMJD2A Tudor -15%, G9a block -36%, PLK1 PBD inh -4% and BAZ2B inh 8%.
Screening Cc1nnc(NC(=O)CSc2nc3[nH]ncc3c(=O)[nH]2)s1 returned PI5P4Ka inh -2, HP1b chromo inh 34%, JMJD2A Tudor -7%, G9a block 35µM*, PLK1 PBD inh -17% and BAZ2B inh -24%.
Screening O=C(O)c1ccc(N/N=C/c2ccc3nccnc3c2)cc1 returned PI5P4Ka inh -15, HP1b chromo inh 14%, JMJD2A Tudor -16%, G9a block 50µM*, PLK1 PBD inh -1% and BAZ2B inh -22%.
Cc1ccc2c(c1)CCCN2C(=O)Nc1ccc2c(c1)OCO2 was read as PI5P4Ka inh -2, HP1b chromo inh -37%, JMJD2A Tudor 56µM*, G9a block inconclusive, PLK1 PBD inh 27µM* and BAZ2B inh inconclusive.
`COc1ccccc1CNC(=O)Nc1nnc([C@H]2C[C@H](O)[C@@H](CO)O2)s1` gave PI5P4Ka inh inconclusive and PLK1 PBD inh -13%.
`Cn1nnnc1SCc1nnc(-c2ccc(Cl)cc2)o1` gave PI5P4Ka inh 3, HP1b chromo inh 56%, JMJD2A Tudor 3%, G9a block 6%[59 µM], PLK1 PBD inh -4% and BAZ2B inh -15%.
`O=C(O)[C@H]1NCCC[C@H]1C(=O)O` gave G9a block 6.7µM*!.
COc1ccc(C)cc1NC(=O)C(c1ccccc1)N1CCN(CC(=O)NC2CC2)CC1 (configuration not stated) was read as PI5P4Ka inh 8, HP1b chromo inh 18%, JMJD2A Tudor -18%, G9a block inconclusive, PLK1 PBD inh -3% and BAZ2B inh -23%.
`N#C[C@H]1[C@H](c2ccccc2)[C@](C#N)(C(=O)c2ccccc2)[C@@H]2C=Cc3ccccc3N21` gave G9a block 25µM* and BAZ2B inh 28µM*.
`CC1=C(C(N)=O)C(c2ccc(C(C)C)cc2)n2nc(SCc3ccccc3)nc2N1` (configuration not stated) gave HP1b chromo inh 33%, JMJD2A Tudor -5%, G9a block -2%[59 µM] and BAZ2B inh -11%.
COc1cccc(OC)c1OCCCCN1CCCC1 was read as PI5P4Ka inh 1, HP1b chromo inh inconclusive, JMJD2A Tudor 7.9µM*, G9a block inconclusive, PLK1 PBD inh -5% and BAZ2B inh inconclusive.
COc1cc(OC)cc(C(=O)Nc2ncn[nH]2)c1 was read as PI5P4Ka inh -1, HP1b chromo inh 34%, JMJD2A Tudor -34%, G9a block 22%[2.33 µM], PLK1 PBD inh 3% and BAZ2B inh inconclusive.
Screening COc1cc(C(=O)N2CCC(N3CCCCCC3)CC2)cc(OC)c1OC returned PI5P4Ka inh 3, HP1b chromo inh inconclusive, JMJD2A Tudor 7.1µM* and PLK1 PBD inh -2%.
Screening COc1ccc(OC)c(/C=N/NC(=O)CCN2CCN(C(c3ccccc3)c3ccccc3)CC2)c1 returned PI5P4Ka inh 1, HP1b chromo inh -17%, JMJD2A Tudor inconclusive, G9a block 10µM*, PLK1 PBD inh -10% and BAZ2B inh inconclusive.
CCN(CC)C(=O)[C@H]1C[C@H](CC(=O)NCCc2ccccn2)C(=O)N2CCc3c([nH]c4cc(-c5ccco5)ccc34)[C@]12C was read as PI5P4Ka inh 3, HP1b chromo inh -6%, JMJD2A Tudor inconclusive and PLK1 PBD inh -10%.
For Cc1nnsc1C(=O)NNc1c(Cl)cccc1Cl the results were PI5P4Ka inh -5, HP1b chromo inh 33%, JMJD2A Tudor -8%, G9a block 8.9µM*, PLK1 PBD inh -7% and BAZ2B inh 4%.
COCCNC(=O)C1CCC(Cn2c(=S)[nH]c3ccccc3c2=O)CC1 (configuration not stated) was read as PI5P4Ka inh 8, HP1b chromo inh 47%, JMJD2A Tudor 79µM*, G9a block inconclusive, PLK1 PBD inh -8% and BAZ2B inh -3%.
Screening Cc1ccc(NCc2n[nH]c(=S)n2-c2ccccc2)cc1 returned PI5P4Ka inh -1, HP1b chromo inh -18%, JMJD2A Tudor inconclusive, G9a block 1.6µM*, PLK1 PBD inh -19% and BAZ2B inh inconclusive.
